Assay results as given in the supplement of paper PMC9262897, “Low-cost anti-mycobacterial drug discovery using engineered E. coli” (Nature Communications, 2022).
Counter-ions that a name gives are not always drawn. ± gives the standard deviation of the averaged measurements.

How the values were obtained:
Experiment in all cases: growth (OD600 after 10 h); higher = more growth (less inhibition)
[1] = system: E. coli TESEC Alr+ wild-type control; settings: compound 0.1 mM; raw OD600 reference: median of DMSO wells 0.241, cell-free background 0.041
Method: (§1)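 TESEC Mtb Alr E. coli, or the Alr+ wild-type control, in 384-well plates with Prestwick library compounds at 0.1 mM and 1% DMSO, across arabinose induction levels of 1E3 to 1E7 nM. Growth is read as OD600 after 10 h at 37 °C in triplicate biological replicates.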

E. coli TESEC Mtb Alr [2] = settings: compound 0.1 mM
Method: as §1

E. coli TESEC Mtb Asd = settings: compound 0.1 mM
Method: (§2)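 TESEC E. coli strains in which the native enzyme is deleted and replaced by arabinose-inducible Mtb Asd, DapB, CysH or TrpD, each grown in its selective medium. Strains were screened against the Prestwick library at 0.1 mM and 1% DMSO in 384-well format at low and high arabinose induction. Growth is read as OD600 after 10 h in triplicate.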

E. coli TESEC Mtb DapB = settings: compound 0.1 mM
Method: as §2

[3] = system: E. coli TESEC Alr+ wild-type control; settings: compound 0.1 mM; raw OD600 reference: median of DMSO wells 0.49, cell-free background 0.052
Method: (§3)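 TESEC Mtb Alr E. coli (ΔaraC ΔtolC ΔentC Δalr ΔdadX, arabinose-inducible Mtb Alr) or the Alr+ wild-type control strain, grown in defined M9-fructose medium without D-alanine in 96-well plates with Prestwick library compounds at 0.1 mM and 1% DMSO. Low Alr induction is 0.1 µM arabinose and high induction is 10 mM arabinose.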

E. coli TESEC Mtb Alr [4] = settings: compound 0.1 mM; remark: listed apart in the source
Method: as §3

[5] = arabinose 1000 nM, raw OD600 reference: median of DMSO wells 0.294, cell-free background 0.041
[6] = arabinose 10000 nM, raw OD600 reference: median of DMSO wells 0.264, cell-free background 0.041
[7] = arabinose 100000 nM, raw OD600 reference: median of DMSO wells 0.201, cell-free background 0.041
[8] = arabinose 1000000 nM, raw OD600 reference: median of DMSO wells 0.193, cell-free background 0.041
[9] = arabinose 10000000 nM, raw OD600 reference: median of DMSO wells 0.146, cell-free background 0.041
[10] = arabinose induction (level): High, raw OD600 reference: median of DMSO wells 0.331, cell-free background 0.041
[11] = arabinose induction (level): Low, raw OD600 reference: median of DMSO wells 0.417, cell-free background 0.041
[12] = arabinose induction (level): High, raw OD600 reference: median of DMSO wells […], cell-free background 0.041
[13] = arabinose induction (level): Low, raw OD600 reference: median of DMSO wells 0.227, cell-free background 0.041
[14] = arabinose 100 nM, raw OD600 reference: median of DMSO wells 0.413, cell-free background 0.052
[15] = arabinose 10000000 nM, raw OD600 reference: median of DMSO wells […], cell-free background 0.052

| Compound | growth [1] | growth (E. coli TESEC Mtb Alr [2]; [5]) | growth (E. coli TESEC Mtb Alr [2]; [6]) | growth (E. coli TESEC Mtb Alr [2]; [7]) | growth (E. coli TESEC Mtb Alr [2]; [8]) | growth (E. coli TESEC Mtb Alr [2]; [9]) | growth (E. coli TESEC Mtb Asd; [10]) | growth (E. coli TESEC Mtb Asd; [11]) | growth (E. coli TESEC Mtb DapB; [12]) | growth (E. coli TESEC Mtb DapB; [13]) | growth [3] | growth (E. coli TESEC Mtb Alr [4]; [14]) | growth (E. coli TESEC Mtb Alr [4]; [15]) |
| --- | --- | --- | --- | --- | --- | --- | --- | --- | --- | --- | --- | --- | --- |
| CCCc1nc(C)c2c(=O)nc(-c3cc(S(=O)(=O)N4CCN(CC)CC4)ccc3OCC)[nH]n12 [Vardenafil] | 0.148 ± 0.0033 | 0.221 ± 0.0081 | 0.26 ± 0.011 | 0.18 ± 0.0021 | 0.107 ± 0.0037 | 0.126 ± 0.0068 | 0.189 ± 0.02 | 0.238 ± 0.052 | 0.151 ± 0.0082 | 0.173 ± 0.018 | 0.55 ± 0.11 | 0.41 ± 0.0051 | 0.305 ± 0.014 |
| CCn1cc(C(=O)O)c(=O)c2cnc(N3CCNCC3)nc21 [Pipemidic acid] | 0.116 ± 0.0069 | 0.0801 ± 0.033 | 0.063 ± 0.0022 | 0.117 ± 0.0072 | 0.0845 ± 0.028 | 0.147 ± 0.0057 | 0.157 ± 0.019 | 0.149 ± 0.014 | 0.188 ± 0.0053 | 0.168 ± 0.0065 | 0.158 ± 0.008 | 0.156 ± 0.021 | 0.082 ± 0.0092 |
| CCCCC(=O)O[C@H]1CC[C@H]2[C@@H]3CCc4cc(O)ccc4[C@H]3CC[C@]12C [Estradiol Valerate] | 0.252 ± 0.004 | 0.307 ± 0.0067 | 0.285 ± 0.0065 | 0.215 ± 0.016 | 0.221 ± 0.021 | 0.13 ± 0.0034 | 0.404 ± 0.031 | 0.396 ± 0.048 | 0.193 ± 0.0052 | 0.207 ± 0.0061 | 0.48 ± 0.071 | 0.436 ± 0.018 | 0.38 ± 0.0047 |
| C#C[C@]1(O)CC[C@H]2[C@@H]3CCc4cc(OC)ccc4[C@H]3CC[C@@]21C [Ethynylestradiol 3-methyl ether] | 0.193 ± 0.01 | 0.279 ± 0.0063 | 0.262 ± 0.013 | 0.184 ± 0.015 | 0.163 ± 0.0052 | 0.149 ± 0.0072 | 0.383 ± 0.025 | 0.413 ± 0.06 | 0.204 ± 0.031 | 0.226 ± 0.025 | 0.564 ± 0.025 | 0.405 ± 0.011 | 0.348 ± 0.024 |
| Cc1c(C)c2c(c(C)c1O)CCC(C)(COc1ccc(CC3SC(=O)NC3=O)cc1)O2 (stereo not drawn) [Troglitazone] | 0.0771 ± 0.022 | 0.108 ± 0.06 | 0.0436 ± 0.0028 | 0.16 ± 0.011 | 0.0474 ± 0.003 | 0.104 ± 0.016 | 0.0511 ± 0.00036 | 0.0536 ± 0.0033 | 0.08 ± 0.0038 | 0.126 ± 0.04 | 0.445 ± 0.029 | 0.0885 ± 0.025 | 0.0573 ± 0.00085 |
| Cc1cnc(C(=O)O)c[n+]1[O-] [Acipimox] | 0.244 ± 0.006 | 0.304 ± 0.025 | 0.247 ± 0.0063 | 0.218 ± 0.029 | 0.1751 ± 0.0015 | 0.1397 ± 0.00085 | 0.263 ± 0.085 | 0.282 ± 0.065 | 0.199 ± 0.013 | 0.217 ± 0.021 | 0.497 ± 0.06 | 0.41 ± 0.009 | 0.338 ± 0.021 |
| NCc1ccccc1CC(=O)N[C@@H]1C(=O)N2C(C(=O)O)=C(CSc3nnnn3CC(=O)O)CS[C@H]12 [Ceforanide] | 0.3 ± 0.0032 | 0.324 ± 0.0083 | 0.167 ± 0.0036 | 0.238 ± 0.016 | 0.161 ± 0.0024 | 0.206 ± 0.0071 | 0.244 ± 0.01 | 0.315 ± 0.033 | 0.182 ± 0.012 | 0.242 ± 0.012 | 0.501 ± 0.055 | 0.108 ± 0.033 | 0.303 ± 0.024 |
| CCN1CCN(c2cc3c(cc2F)c(=O)c(C(=O)O)cn3C2CC2)CC1 [Enrofloxacin] | 0.04133 ± 0.00021 | 0.0446 ± 0.0089 | 0.0393 ± 0.00035 | 0.0406 ± 0.0012 | 0.0391 ± 0.0002 | 0.0419 ± 0.0033 | 0.0465 ± 0.0016 | 0.0466 ± 0.0016 | 0.0496 ± 0.00083 | 0.0487 ± 0.0006 | 0.0543 ± 0.0025 | 0.05387 ± 0.00035 | 0.0522 ± 0.001 |
| CC(=O)N[C@@H](CC(C)C)C(=O)O [N-Acetyl-L-leucine] | 0.243 ± 0.013 | 0.292 ± 0.016 | 0.259 ± 0.004 | 0.219 ± 0.0097 | 0.192 ± 0.0042 | 0.134 ± 0.0046 | 0.378 ± 0.077 | 0.476 ± 0.0098 | 0.206 ± 0.0033 | 0.205 ± 0.0021 | 0.637 ± 0.023 | 0.41 ± 0.013 | 0.349 ± 0.0042 |
| Cc1cc(C(C)(C)C)c(O)c(C)c1CC1=NCCN1 [Oxymetazoline hydrochloride] | 0.236 ± 0.0092 | 0.302 ± 0.0066 | 0.263 ± 0.014 | 0.196 ± 0.011 | 0.17 ± 0.011 | 0.165 ± 0.011 | 0.372 ± 0.07 | 0.416 ± 0.035 | 0.202 ± 0.016 | 0.251 ± 0.028 | 0.514 ± 0.062 | 0.414 ± 0.013 | 0.328 ± 0.011 |
| CCC(C)(C)c1ccc(CC(C)CN2C[C@@H](C)O[C@@H](C)C2)cc1 (stereo partly drawn) [Amorolfine hydrochloride] | 0.0552 ± 0.0076 | 0.107 ± 0.0069 | 0.0519 ± 0.0014 | 0.0591 ± 0.0048 | 0.04143 ± 0.00023 | 0.0502 ± 0.0026 | 0.237 ± 0.052 | 0.284 ± 0.031 | 0.168 ± 0.02 | 0.197 ± 0.017 | 0.0891 ± 0.0055 | 0.0639 ± 0.0015 | 0.0533 ± 0.0014 |
| CC1CC(OC(=O)c2ccccc2O)CC(C)(C)C1 (stereo not drawn) [Homosalate] | 0.248 ± 0.0027 | 0.3 ± 0.005 | 0.263 ± 0.019 | 0.199 ± 0.03 | 0.18 ± 0.0023 | 0.15 ± 0.0039 | 0.202 ± 0.011 | 0.332 ± 0.052 | 0.194 ± 0.018 | 0.205 ± 0.027 | 0.543 ± 0.057 | 0.3918 ± 0.0032 | 0.332 ± 0.016 |
| CCN(CC)CCNC(=O)c1cc(S(C)(=O)=O)ccc1OC [Tiapride hydrochloride] | 0.249 ± 0.0035 | 0.295 ± 0.01 | 0.263 ± 0.0064 | 0.213 ± 0.016 | 0.184 ± 0.0024 | 0.149 ± 0.0067 | 0.295 ± 0.057 | 0.422 ± 0.045 | 0.183 ± 0.023 | 0.218 ± 0.035 | 0.481 ± 0.087 | 0.422 ± 0.011 | 0.361 ± 0.013 |
| CN1CCN(CC(=O)N2c3ccccc3C(=O)Nc3cccnc32)CC1 [Pirenzepine dihydrochloride] | 0.242 ± 0.0032 | 0.269 ± 0.049 | 0.268 ± 0.013 | 0.193 ± 0.0071 | 0.177 ± 0.0037 | 0.148 ± 0.0028 | 0.28 ± 0.051 | 0.418 ± 0.034 | 0.19 ± 0.013 | 0.253 ± 0.038 | 0.531 ± 0.061 | 0.4155 ± 0.0034 | 0.334 ± 0.019 |
| Nc1nc(=S)c2ncn([C@@H]3O[C@H](CO)[C@@H](O)[C@H]3O)c2[nH]1 [Thioguanosine] | 0.0575 ± 0.0014 | 0.0503 ± 0.0022 | 0.0465 ± 0.00055 | 0.0493 ± 0.00055 | 0.0474 ± 0.00055 | 0.05337 ± 0.00021 | 0.209 ± 0.0071 | 0.127 ± 0.014 | 0.174 ± 0.011 | 0.115 ± 0.032 | 0.349 ± 0.02 | 0.225 ± 0.028 | 0.0964 ± 0.0089 |
| CCN(CC)CCNC(=O)COc1ccc(OC)cc1 [Mefexamide hydrochloride] | 0.24 ± 0.0042 | 0.285 ± 0.019 | 0.2683 ± 0.0018 | 0.196 ± 0.01 | 0.182 ± 0.0058 | 0.143 ± 0.0038 | 0.304 ± 0.1 | 0.411 ± 0.013 | 0.225 ± 0.041 | 0.227 ± 0.026 | 0.501 ± 0.067 | 0.421 ± 0.0097 | 0.343 ± 0.0047 |
